Compound activity (PubChem BioAssay)
Shown are actives, neighbours in structure and some others; about 3.4% of the full set was active somewhere.
MITF primary: MITF inhibitors, primary screen, biochemical, AlphaScreen, human; Microphthalmia-associated transcription factor (Homo sapiens), O75030; inhibition, % at 2.6 µM; AlphaScreen MITF homodimerization, bead proximity signal; 650,000 tested, 0.91% active; in the data active = inhibition above about 50%;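 also: 0% = vehicle wells with protein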
TEAD-YAP inh: TEAD-YAP interaction inhibition, primary screen, TEAD-YAP interaction inhibitor project, luminescence, HEK-TIYL cells; 640,000 tested, 1.4% active; TEAD-Gal4/YAP UAS-luciferase luminescence; inhibition, % at 9.12 µM; AID 1259422, 2018; in the data active = inhibition above about 32%;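 also: 0% = median of test compound wells and 100% = reference inhibitor wells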
GPR151 ag: activators of human GPR151, primary screen, cell-based, PathHunter beta-arrestin, luminescence; G-protein coupled receptor 151 (Homo sapiens), Q8TDV0; PathHunter beta-arrestin GPR151 cells; activation, % at 11.2 µM; 650,000 tested, 1% active; in the data active = activation above about 4.9%;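 also: 0% = median of compound wells and 100% = cells with positive control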
Target sequence (Q8TDV0 whole entry, looked up): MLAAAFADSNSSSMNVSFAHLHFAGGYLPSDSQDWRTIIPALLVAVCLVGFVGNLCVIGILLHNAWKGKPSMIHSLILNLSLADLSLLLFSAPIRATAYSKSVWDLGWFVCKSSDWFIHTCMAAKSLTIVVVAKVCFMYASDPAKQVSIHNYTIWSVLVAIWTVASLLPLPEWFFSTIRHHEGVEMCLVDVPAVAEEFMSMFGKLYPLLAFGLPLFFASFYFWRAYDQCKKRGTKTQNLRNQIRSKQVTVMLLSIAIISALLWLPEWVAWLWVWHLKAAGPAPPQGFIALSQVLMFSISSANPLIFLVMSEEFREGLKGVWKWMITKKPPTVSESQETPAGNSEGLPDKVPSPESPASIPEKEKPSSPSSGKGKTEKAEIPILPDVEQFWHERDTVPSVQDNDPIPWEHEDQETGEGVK
FBW7 activator: FBW7 E3 ligase activators, primary screen, biochemical, AlphaScreen, human | F-box/WD repeat-containing protein 7 (Homo sapiens), Q969H0 | AlphaScreen FBW7–phospho-cyclin E peptide binding, activator screen | normalized activity (activation), % at 26.1 µM | 650,000 tested, 0.13% active | AID 1259310, 2017; in the data active = normalized activity above about 1.9%;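 also: purified mutant Fbw7 with reduced substrate affinity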
MITF confirm: MITF inhibitors, retest of hits, confirmation, biochemical, AlphaScreen, triplicate | 4,700 tested, 16% active | inhibition, % at 2.6 µM | AID 1259372, 2018 | AlphaScreen MITF homodimerization, biotin/His-MITF beads | shares compounds with MITF primary;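 active = inhibition above a cutoff derived from the DMSO control wells, cut at about 28% in these data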;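 also: 0% = MITF dimer wells with DMSO only; inhibitors lower the bead chemiluminescence by keeping MITF from dimerizing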
AS interf DR: AlphaScreen optical interference compounds, dose response, counter-screen, biochemical, HTS. shares compounds with MITF primary. AlphaScreen optical interference counterscreen, cell-free. IC50, µM. 480 tested, 6% active; call rule not given here
AS interf ctr: AlphaScreen optical interference compounds, counter-screen for MITF inhibitor project, biochemical, triplicate; LysRS AlphaScreen counterscreen, signal interference; shares compounds with MITF primary; AID 1259376, 2018; inhibition, % at 2.6 µM; 4,700 tested, 7.6% active;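 active = inhibition above a cutoff derived from the DMSO control wells, cut at about 30% in these data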
Active calls of the source: *; . = no result given; ! = not confirmed by another sample.

SMILES	MITF primary	TEAD-YAP inh	GPR151 ag	FBW7 activator	MITF confirm	AS interf ctr	others
Fc1ccccc1CN1CCN(Cc2cccc3ccccc23)CC1	74*	-12	-1	0	19	-4
O=C1C(=O)N(CC2CCCO2)C(c2ccco2)/C1=C(/O)c1ccc(Cl)cc1 (stereo not given)	53*	-17	0	0	7	10
COc1ccc(CNC(=O)c2cnn3c2NC(c2ccc(OC)cc2)CC3C(F)(F)F)cc1 (stereo not given)	2	0	0	0	.	.
CC1=CC(=O)C=C(C)C1=NOC(=O)c1ccc([N+](=O)[O-])cc1	8	5	-2	1	.	.
COC(=O)c1ccc(CN(C)C2CCN(C)CC2)cc1	57*	-5	0	0	11	16
O=C(O)/C=C/c1cccc(-c2cnn3c(NCCc4ccccn4)ccnc23)c1	53*	3	0	0	3	15
COc1cccc(C2=CC(c3cccc(OC)c3OC)n3nnnc3N2)c1 (stereo not given)	-1	30	0	0	.	.
O=C(COC(=O)c1ccc([N+](=O)[O-])o1)NC(=O)Nc1ccc2c(c1)OCCO2	-3	37*	0	0	.	.
C1=CC2CC1CC2CN1CCN(Cc2ccncc2)CC1 (stereo not given)	79*	-1	1	1	-5	14
Cc1ncn(-c2ccc(Nc3nccc(-c4cc(C#N)cc(N5CCCC5)c4)n3)cc2)n1	2	-6	-1	0	.	.
CCn1c(C(=O)O)c(CC(=O)NCc2ccccn2)c2ccccc21	2	-14	-2	0	.	.
O=[N+]([O-])c1ccc(N2CCN(c3ccccc3)CC2)c2ncccc12	3	4	1	0	.	.
CC(C)(c1ccccc1)c1ccc(OCC(O)CNC2CCS(=O)(=O)C2)cc1 (stereo not given)	77*	-3	0	0	-18	7
CCN1CCN(CCOc2ccccc2OCc2ccccc2)CC1	66*	3	-3	0	4	4
O=[N+]([O-])c1ccc(S(=O)(=O)N2CCN(Cc3ccccc3Cl)CC2)cc1	62*	-3	2	0	15	15
Clc1nc(NC2CCN(Cc3ccccc3)CC2)c2ncn(C3CCCCC3)c2n1	14	9	-1	0	.	.
COc1ccc(NC(=O)CCC(=O)OCC(=O)c2ccc(Cl)c(Cl)c2)cc1	62*	13	1	0	14	16
COc1ccc2c3c(cccc13)C(=O)N(O)C2=O	-17	12	1	1	.	.
CCC(C)c1ccccc1OCCCCN1CCNCC1 (stereo not given)	70*	-4	-1	0	-15	-3
CC(C)NC(=O)NC(=O)CSc1nnc(N)s1	64*	-3	0	0	1	-3
CC(C)N1CCC(=NNc2ccc(S(=O)(=O)N3CCOCC3)cc2[N+](=O)[O-])CC1	10	9	3	0	.	.
O=C(C1CCC(Nc2nccc(-c3ccc4nc(C5CC5)[nH]c(=O)c4c3)n2)CC1)N1CCCC1 (stereo not given)	59*!	-17	0	2.6*!	63*	-10	AS interf DR=>6.5
O=C(O)c1ccc2c3c(cccc13)C(=O)NC2=O	22	13	-1	1	.	.
c1cn(-c2ccc(Nc3nc4ncnc(NCCN5CCOCC5)c4[nH]3)cc2)cn1	88*	-6	1	0	6	20
CC(CCc1ccccc1)NC(=O)CSc1ccsc1[N+](=O)[O-] (stereo not given)	15	8	2	0	.	.
Cc1ccc(CN2CCN(C(=O)c3cccnc3)CC2)cc1	54*	9	-1	0	-3	-6
CCCOc1ccccc1OCCCCN1CCN(C)CC1	-1	9	1	0	.	.
O=C(CN1CCN(Cc2ccccc2)CC1)Nc1ccc(C(=O)N2CCCCC2)cc1	65*	3	1	0	12	-2
